Measured values: PubChem BioAssay AID1159580 (chemical genetic matrix, 2015)
The campaign covered roughly 5,500 compounds. About 2,000 (36%) were called active. Not shown: some 18% with an inconclusive outcome. No stated cut-off is given here; in the data, active means normalized growth mostly below about 0.91 (no sharp cut-off); inconclusive means no clear call, values can overlap the other calls; inactive means mostly above about 0.92. The list shows a part of the results.

Assay: chemical genetic growth profiling, strain panel (AID 1159580);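 further: tested at 20 µM; growth read once vehicle control cultures reached saturation at 30 °C; 1 = growth at the plate median or of vehicle wells; lower values mean less growth of the strain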
Settings: growth OD

Measured: normalized growth

CC(NCCc1ccc(O)cc1)C(O)c1ccc(O)cc1 (centres undefined)
inactive: S. cerevisiae deletion strains, locus YJR043C, strain POL32, hits give low values 0.992 | S. cerevisiae deletion strains, locus YJR066W, strain TOR1, hits give low values 0.948 | S. cerevisiae deletion strains, locus YKL009W, strain mrt4, hits give low values 0.977 | S. cerevisiae deletion strains, locus YKL068W, hits give low values 0.985 | S. cerevisiae deletion strains, locus YKL085W, strain MDH1 (second series), hits give low values 0.984 | S. cerevisiae deletion strains, locus YKL085W, strain MDH1, hits give low values 0.984 | S. cerevisiae deletion strains, locus YKL160W, strain elf1, hits give low values 0.966 | S. cerevisiae deletion strains, locus YKL190W, strain CNB1, hits give low values 0.998 | S. cerevisiae deletion strains, locus YKR001C, strain vps1, hits give low values 0.987 | S. cerevisiae deletion strains, locus YKR026C, strain gcn3, hits give low values 0.985 | S. cerevisiae deletion strains, locus YKR091W, strain srl3, hits give low values 0.985 | S. cerevisiae deletion strains, locus YLL001W, strain dnm1, hits give low values 0.981 | S. cerevisiae deletion strains, locus YLL026W, hits give low values 0.999 | S. cerevisiae deletion strains, locus YLL041C, strain sdh2, hits give low values 0.983 | S. cerevisiae deletion strains, locus YLR027C, strain aat2, hits give low values 0.983 | S. cerevisiae deletion strains, locus YLR039C, strain RIC1, hits give low values 1.02 | S. cerevisiae deletion strains, locus YLR058C, strain SHM2, hits give low values 0.988 | S. cerevisiae deletion strains, locus YLR102C, strain apc9, hits give low values 0.98 | S. cerevisiae deletion strains, locus YLR113W, strain HOG1, hits give low values 1.01 | S. cerevisiae deletion strains, locus YLR221C, strain rsa3, hits give low values 1.03 | S. cerevisiae deletion strains, locus YLR258W, strain gsy2, hits give low values 0.954 | S. cerevisiae deletion strains, locus YLR262C, strain YPT6 (second series), hits give low values 0.993 | S. cerevisiae deletion strains, locus YLR262C, strain YPT6, hits give low values 0.977 | S. cerevisiae deletion strains, locus YLR268W, strain sec22, hits give low values 0.975 | S. cerevisiae deletion strains, locus YLR320W, strain mms22, hits give low values 0.987 | S. cerevisiae deletion strains, locus YLR330W, strain CHS5, hits give low values 0.987 | S. cerevisiae deletion strains, locus YLR342W, strain FKS1 (second series), hits give low values 0.984 | S. cerevisiae deletion strains, locus YLR342W, strain FKS1, hits give low values 0.974 | S. cerevisiae deletion strains, locus YLR357W, strain rsc2, hits give low values 0.916 | S. cerevisiae deletion strains, locus YLR370C, strain arc18, hits give low values 0.95 | S. cerevisiae deletion strains, locus YLR371W, strain rom2, hits give low values 0.975 | S. cerevisiae deletion strains, locus YLR384C, strain iki3, hits give low values 0.975 | S. cerevisiae deletion strains, locus YLR418C, strain cdc73, hits give low values 0.969 | S. cerevisiae deletion strains, locus YML016C, strain PPZ1, hits give low values 0.986 | S. cerevisiae deletion strains, locus YML032C, strain rad52, hits give low values 0.976 | S. cerevisiae deletion strains, locus YML120C, strain ndi1, hits give low values 1.02 | S. cerevisiae deletion strains, locus YML124C, strain tub3, hits give low values 0.99 | S. cerevisiae deletion strains, locus YMR058W, strain fet3, hits give low values 0.988 | S. cerevisiae deletion strains, locus YMR078C, strain ctf18, hits give low values 0.986 | S. cerevisiae deletion strains, locus YMR125W, strain sto1, hits give low values 0.98 | S. cerevisiae deletion strains, locus YMR129W, hits give low values 1.01 | S. cerevisiae deletion strains, locus YMR205C, strain PFK2, hits give low values 1 | S. cerevisiae deletion strains, locus YMR223W, strain ubp8, hits give low values 0.976 | S. cerevisiae deletion strains, locus YMR231W, strain pep5, hits give low values 0.997 | S. cerevisiae deletion strains, locus YMR307W, strain GAS1, hits give low values 0.891 | S. cerevisiae deletion strains, locus YNL067W, strain RPL9B, hits give low values 1.01 | S. cerevisiae deletion strains, locus YNL071W, strain lat1, hits give low values 0.993 | S. cerevisiae deletion strains, locus YNL128W, strain TEP1, hits give low values 0.962 | S. cerevisiae deletion strains, locus YNL183C, strain NPR1, hits give low values 0.959 | S. cerevisiae deletion strains, locus YNL209W, strain ssb2, hits give low values 0.961 | S. cerevisiae deletion strains, locus YNL233W, strain BNI4, hits give low values 1 | S. cerevisiae deletion strains, locus YNL248C, strain rpa49, hits give low values 0.921 | S. cerevisiae deletion strains, locus YNL250W, strain rad50, hits give low values 0.974 | S. cerevisiae deletion strains, locus YNL271C, strain bni1, hits give low values 0.973 | S. cerevisiae deletion strains, locus YNL298W, strain CLA4, hits give low values 0.981 | S. cerevisiae deletion strains, locus YNL307C, strain MCK1, hits give low values 0.987 | S. cerevisiae deletion strains, locus YNL322C, strain KRE1 (second series), hits give low values 0.985 | S. cerevisiae deletion strains, locus YNR049C, strain mso1, hits give low values 0.977 | S. cerevisiae deletion strains, locus YNR052C, strain pop2, hits give low values 0.985 | S. cerevisiae deletion strains, locus YOL006C, strain TOP1, hits give low values 1.02 | S. cerevisiae deletion strains, locus YOL012C, strain htz1 0.994 | S. cerevisiae deletion strains, locus YOL147C, strain pex11, hits give low values 0.983 | S. cerevisiae deletion strains, locus YOR001W, strain rrp6, hits give low values 1.03 | S. cerevisiae deletion strains, locus YOR061W, strain CKA2, hits give low values 0.984 | S. cerevisiae deletion strains, locus YOR069W, strain VPS5, hits give low values 0.99 | S. cerevisiae deletion strains, locus YOR070C, strain gyp1, hits give low values 0.976 | S. cerevisiae deletion strains, locus YOR080W, strain dia2, hits give low values 0.977 | S. cerevisiae deletion strains, locus YOR083W, strain WHI5, hits give low values 0.935 | S. cerevisiae deletion strains, locus YOR106W, strain vam3, hits give low values 0.99 | S. cerevisiae deletion strains, locus YOR136W, strain idh2, hits give low values 0.993 | S. cerevisiae deletion strains, locus YOR144C, strain elg1, hits give low values 0.987 | S. cerevisiae deletion strains, locus YOR184W, strain ser1, hits give low values 0.978 | S. cerevisiae deletion strains, locus YOR231W, strain MKK1, hits give low values 1 | S. cerevisiae deletion strains, locus YOR265W, strain rbl2, hits give low values 0.985 | S. cerevisiae deletion strains, locus YOR270C, strain vph1, hits give low values 1.01 | S. cerevisiae deletion strains, locus YOR290C, strain snf2, hits give low values 0.912 | S. cerevisiae deletion strains, locus YOR316C, strain cot1, hits give low values 0.984 | S. cerevisiae deletion strains, locus YPL051W, strain arl3, hits give low values 0.978 | S. cerevisiae deletion strains, locus YPL078C, strain atp4, hits give low values 0.946 | S. cerevisiae deletion strains, locus YPL106C, strain sse1, hits give low values 0.969 | S. cerevisiae deletion strains, locus YPL240C, strain hsp82, hits give low values 0.995 | S. cerevisiae deletion strains, locus YPL241C, strain CIN2, hits give low values 0.992 | S. cerevisiae deletion strains, locus YPL256C, strain CLN2, hits give low values 1.01 | S. cerevisiae deletion strains, locus YPR119W, strain clb2, hits give low values 0.986 | S. cerevisiae deletion strains, locus YPR141C, strain kar3, hits give low values 0.969 | S. cerevisiae deletion strains, locus YPR163C, strain tif3, hits give low values 0.982 | S. cerevisiae deletion strains, locus YPR167C, strain met16, hits give low values 0.972 | S. cerevisiae deletion strains, strain wtn01, hits give low values 0.976 | S. cerevisiae strains, strain wild type, hits give low values 0.989
